Results: PubChem BioAssay

Experiment: compound effects on multiple myeloma cell viability – MM1S, calcein-AM fluorescence, 48 h, basal, profiling panel (AID 1165); further: test concentration not given here
Conditions: higher = more signal

Row | Compound | z-score
1 | CCOC(=O)C1=CC[C@@H](c2ccccc2)N(S(=O)(=O)c2ccc(C)cc2)[C@H]1c1ccccc1C | -0.247
2 | O=C1O[C@H](c2ccccc2)[C@H](c2ccccc2)N2[C@H]1[C@@H](C(=O)N1CCCCCCC1)[C@]1(C(=O)Nc3ccc(C#CCCO)cc31)[C@H]2c1ccccc1OCCO | -1
3 | C=C(C(=O)CC[C@@H](OC(=O)c1cccnc1)c1ccccc1OCCO)C(C)C | -1.81
4 | O=C1C2C=CC(C(O)Cc3ccccc3)N(n3cnnc3)C2C(=O)N1Cc1ccccc1 (centres undefined) | -0.304
5 | O=C1[C@@]23C=C(Br)[C@H](C[C@@H]2CCOC3)[C@@]12CO2 | -1.89
6 | COC(=O)[C@@]1(Cc2ccc(OC)cc2)[C@H]2c3cc(C(=O)N(C)C)n(C)c3C[C@H]2CN1C(=O)c1ccccc1 | -2.27
7 | COCCOC(=O)N1C(=O)[C@@]2(c3cc(C#CCNC(N)=O)ccc31)[C@H](C(=O)N1CCN(c3ncccn3)CC1)[C@H]1C(=O)O[C@H](c3ccccc3)[C@H](c3ccccc3)N1[C@@H]2c1ccc(OCCO)cc1 | 0.63
8 | COCCCNC(=O)[C@@H]1c2ccccc2C(=O)N(Cc2ccccc2Cl)[C@H]1c1ccc(CO)cc1 | 0.448
9 | C=CC[C@]1(C(=O)NCCCOC)N=C(c2ccc(OCCCO)cc2)O[C@H]1c1ccccc1CN=[N+]=[N-] | -1.86
